Screening results deposited in PubChem by several laboratories.
CYP2C9 inhib = human CYP2C9 inhibition; P11712; CYP2C9 Supersomes, luciferin-H conversion, luminescence; inhibition, % at 5 µM; 20% of 96,000 active; AID 777;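 active means blocking of liver enzyme CYP2C9 beyond about 50% at 5 µM, limit read from the data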
Target sequence (P11712 whole entry, looked up): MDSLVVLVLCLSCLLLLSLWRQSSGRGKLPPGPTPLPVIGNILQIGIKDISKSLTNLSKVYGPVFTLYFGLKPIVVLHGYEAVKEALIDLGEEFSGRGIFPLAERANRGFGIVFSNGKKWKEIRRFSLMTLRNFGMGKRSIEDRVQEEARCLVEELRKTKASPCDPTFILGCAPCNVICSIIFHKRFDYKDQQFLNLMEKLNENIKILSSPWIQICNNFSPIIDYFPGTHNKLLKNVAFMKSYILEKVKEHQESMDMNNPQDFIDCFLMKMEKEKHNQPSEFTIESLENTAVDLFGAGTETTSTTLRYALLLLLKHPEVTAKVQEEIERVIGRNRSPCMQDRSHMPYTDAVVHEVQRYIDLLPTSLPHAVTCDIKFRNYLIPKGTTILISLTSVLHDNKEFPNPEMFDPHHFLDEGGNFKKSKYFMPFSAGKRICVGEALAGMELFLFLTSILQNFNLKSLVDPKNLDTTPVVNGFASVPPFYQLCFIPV
CYP2C9 activ = increases human cytochrome P450 2C9 activity | AID 1024 | activation factor at 5 µM | P11712 | recombinant CYP2C9, luciferin-H conversion, luminescence; stronger effect = higher value; factor 1 = untreated enzyme, 0 = blocked | 1.4% of 96,000 active;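 active means activation factor of 2 or more for CYP2C9 at a 5 µM dose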;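 further: 0 = sulfaphenazole-blocked wells and 1 = vehicle-only wells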
CYP2C19 inh = blocks human cytochrome P450 2C19. CYP2C19 Supersomes, luciferin-H EGE luminescence, 30 min. inhibition, % at 5 µM. P33261. 21% of 96,000 active;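 active means CYP2C19 inhibition above a set limit at 5 µM in the primary screen, cut at about 50% in these data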;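 further: plate controls were negative control wells for no effect and 2.5 mM tranylcypromine positive control for full effect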
PostGolgi ctrl = inhibits growth of the yeast control strain; efflux-deficient yeast background strain, growth absorbance A615, 16 h; inhibition, % at 10 µM; 5% of 98,000 active; AID 738
PostGolgi yeast = growth inhibition of a yeast mutant, post-Golgi transport screen. post-Golgi transport phenotypic cell assay. inhibition, % at 10 µM. 0.9% of 98,000 active. AID 739;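 further: yeast cells grown in 1536-well plates; yeast grown about 18 h at 30C before absorbance read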
CYP2C19 activ = activators of human cytochrome P450 2C19 | P33261 | recombinant CYP2C19, luciferin-H EGE luminescence; stronger effect = higher value; 0 = fully inhibited enzyme, 1 = untreated enzyme | activation factor at 5 µM | 96,000 tested, under 10 active | AID 1025;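 active means activation factor of at least 2 at 5 µM in the primary screen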;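 further: 0 = wells with 2.5 mM tranylcypromine and 1 = vehicle-only wells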
An asterisk follows results filed as active. In the library only some 32% were active in any assay of this set; here they are far more common. Unless noted, no stated cut-off is given here; in the data, active means inhibition above about 30%; inactive means the rest.

For CCOc1ccccc1NC(=S)/C(=C(\[O-])c1ccc2c(c1)OCCO2)[n+]1ccc(CC)cc1 the results were CYP2C9 inhib 62*, CYP2C9 activ 0.4, CYP2C19 inh 59*, PostGolgi ctrl 19, PostGolgi yeast -5 and CYP2C19 activ 0.4.
`CCOC(=O)CCc1c(C)n(CC)c2cc(-c3ccccc3OC)nn2c1=O` gave CYP2C9 inhib 3, CYP2C9 activ 1, CYP2C19 inh 3, PostGolgi ctrl 8, PostGolgi yeast 6 and CYP2C19 activ 1.
`N#CC1=C(N)SC(N)=C(C#N)C1c1ccc(C(F)(F)F)cc1` gave CYP2C9 inhib 38, CYP2C9 activ 0.6, CYP2C19 inh 44, PostGolgi ctrl 0, PostGolgi yeast 1 and CYP2C19 activ 0.6.
For Cc1cc(C)cc(NC(=S)NCC2CCCO2)c1 (configuration not stated) the results were CYP2C9 inhib -115, CYP2C9 activ 2.1*, CYP2C19 inh 15, PostGolgi ctrl 1, PostGolgi yeast 4 and CYP2C19 activ 0.8.
Screening CCCSc1nn2c(=O)c3ccccc3nc2s1 returned CYP2C9 inhib 49, CYP2C9 activ 0.5, CYP2C19 inh 79*, PostGolgi ctrl 6, PostGolgi yeast -1 and CYP2C19 activ 0.2.
N#Cc1nc(COc2ccc(F)cc2)oc1N1CCCC1 was read as CYP2C9 inhib 28, CYP2C9 activ 0.7, CYP2C19 inh 96*, PostGolgi ctrl 5, PostGolgi yeast -3 and CYP2C19 activ 0.
For CNc1nnc(-c2ccncc2)s1 the results were CYP2C9 inhib 0, CYP2C9 activ 1, CYP2C19 inh 11, PostGolgi ctrl 12, PostGolgi yeast 7 and CYP2C19 activ 0.9.
O=C(/C(=C/O)N=Nc1ccc(Cl)cc1)c1ccncc1 was read as CYP2C9 inhib 46, CYP2C9 activ 0.5, CYP2C19 inh 66*, PostGolgi ctrl 7, PostGolgi yeast 19 and CYP2C19 activ 0.3.
Cn1c(NC(=O)c2ccc(F)c(F)c2)cc(=O)n(C)c1=O was read as CYP2C9 inhib 16, CYP2C9 activ 0.8, CYP2C19 inh 11, PostGolgi ctrl 1, PostGolgi yeast -4 and CYP2C19 activ 0.9.
Screening Cc1ccc(-c2nc3ccccc3o2)cc1NC(=O)Cc1cccs1 returned CYP2C9 inhib 21, CYP2C9 activ 0.8, CYP2C19 inh 18, PostGolgi ctrl 4, PostGolgi yeast -3 and CYP2C19 activ 0.8.
Screening CN1CCN(Cc2cccc(Oc3ccccc3)c2)CC1 returned CYP2C9 inhib 10, CYP2C9 activ 0.9, CYP2C19 inh 69*, PostGolgi ctrl 1, PostGolgi yeast 21 and CYP2C19 activ 0.3.
CN(C)c1ccc(/C=C/c2ccncc2)cc1 was read as CYP2C9 inhib 78*, CYP2C9 activ 0.2, CYP2C19 inh 98*, PostGolgi ctrl 1, PostGolgi yeast -2 and CYP2C19 activ 0.
Screening CCOc1ccc(N2CC(C(=O)Nc3ncccc3C)CC2=O)cc1 (configuration not stated) returned CYP2C9 inhib 24, CYP2C9 activ 0.8, CYP2C19 inh -6, PostGolgi ctrl 10, PostGolgi yeast 3 and CYP2C19 activ 1.1.
Cc1cc(NC(=O)c2ccccc2)ncc1NC(=O)c1ccco1 was read as CYP2C9 inhib 56*, CYP2C9 activ 0.4, CYP2C19 inh 95*, PostGolgi ctrl 8, PostGolgi yeast -1 and CYP2C19 activ 0.1.
For CCOC(=O)CSc1nc2cc(C)ccc2cc1C#N the results were CYP2C9 inhib -5, CYP2C9 activ 1.1, CYP2C19 inh -9, PostGolgi ctrl 7, PostGolgi yeast 1 and CYP2C19 activ 1.1.
Screening CN1CCN(c2ccccc2NC(=O)c2ccc(Br)o2)CC1 returned CYP2C9 inhib 18, CYP2C9 activ 0.8, CYP2C19 inh 21, PostGolgi ctrl -5, PostGolgi yeast 4 and CYP2C19 activ 0.8.
Screening COc1ccc(NC(=O)C2Cc3ccccc3CN2C(=O)c2ccccc2)cn1 (configuration not stated) returned CYP2C9 inhib 19, CYP2C9 activ 0.8, CYP2C19 inh 12, PostGolgi ctrl 6, PostGolgi yeast 24 and CYP2C19 activ 0.9.
For COC(=O)[C@H](CCSC)NC(=O)N1CCN(Cc2ccccc2)CC1 the results were CYP2C9 inhib 16, CYP2C9 activ 0.8, CYP2C19 inh 21, PostGolgi ctrl 7, PostGolgi yeast 1 and CYP2C19 activ 0.8.
`Brc1ccc(CN2CCN(c3ccccn3)CC2)s1` gave CYP2C9 inhib 90*, CYP2C9 activ 0.1, CYP2C19 inh 99*, PostGolgi ctrl 3, PostGolgi yeast -7 and CYP2C19 activ 0.
CS(=O)(=O)N(CCc1ccccc1)CC(=O)N1CCc2ccccc2C1 was read as CYP2C9 inhib 54*, CYP2C9 activ 0.5, CYP2C19 inh 68*, PostGolgi ctrl 6, PostGolgi yeast -6 and CYP2C19 activ 0.3.
Screening COCCCNC(=O)c1ccc(Cn2c(=O)c3ccccc3n(Cc3cc(C)ccc3C)c2=O)cc1 returned CYP2C9 inhib 82*, CYP2C9 activ 0.2, CYP2C19 inh 75*, PostGolgi ctrl 3, PostGolgi yeast -4 and CYP2C19 activ 0.3.
`COc1ccc(OC)c(C(=O)CSc2nc3cccnc3n2C)c1` gave CYP2C9 inhib 77*, CYP2C9 activ 0.2, CYP2C19 inh 98*, PostGolgi ctrl 1, PostGolgi yeast -7 and CYP2C19 activ 0.
Screening CN(C)/C=N/c1sccc1C(N)=O returned CYP2C9 inhib -16, CYP2C9 activ 1.2, CYP2C19 inh -9, PostGolgi ctrl -7, PostGolgi yeast 1 and CYP2C19 activ 1.1.
For CC(C)(C)c1cn(-c2ccc(Cl)cc2)c(=S)[nH]1 the results were CYP2C9 inhib 27, CYP2C9 activ 0.7, CYP2C19 inh 73*, PostGolgi ctrl 5, PostGolgi yeast 8 and CYP2C19 activ 0.3.
`COc1ccc(N2C(=O)CCC(C(=O)c3ccccc3)=C2C)cc1` gave CYP2C9 inhib 37, CYP2C9 activ 0.6, CYP2C19 inh 95*, PostGolgi ctrl 5, PostGolgi yeast -1 and CYP2C19 activ 0.1.
`COc1ccc(/C=N\NC(=O)/C(=C\Nc2nccc(C)n2)NC(=O)c2ccccc2)cc1` gave CYP2C9 inhib 76*, CYP2C9 activ 0.2, CYP2C19 inh 32, PostGolgi ctrl 2, PostGolgi yeast 7 and CYP2C19 activ 0.7.
For COc1ccccc1N1CC(C(=O)OCC(=O)c2ccc(F)cc2)CC1=O (configuration not stated) the results were CYP2C9 inhib -64, CYP2C9 activ 1.6, CYP2C19 inh 26, PostGolgi ctrl 3, PostGolgi yeast 1 and CYP2C19 activ 0.7.
O=C1c2ccccc2NC2(CCCCC2)N1c1ccc(O)cc1 was read as CYP2C9 inhib 56*, CYP2C9 activ 0.4, CYP2C19 inh 32, PostGolgi ctrl 11, PostGolgi yeast 2 and CYP2C19 activ 0.7.
